We go through 1 substance from paper PMC7010328.

For assay [1], the target named is Nucleosome assembly protein 1-like 1 (UniProt P55209). The assay is described as follows: cross-link between two proteins; cross-linking mass spectrometry.
For assay [2], the target named is Small ribosomal subunit protein uS11 (UniProt P62263). The assay is described as above.

UniProt P55209, sequence (P55209 whole entry): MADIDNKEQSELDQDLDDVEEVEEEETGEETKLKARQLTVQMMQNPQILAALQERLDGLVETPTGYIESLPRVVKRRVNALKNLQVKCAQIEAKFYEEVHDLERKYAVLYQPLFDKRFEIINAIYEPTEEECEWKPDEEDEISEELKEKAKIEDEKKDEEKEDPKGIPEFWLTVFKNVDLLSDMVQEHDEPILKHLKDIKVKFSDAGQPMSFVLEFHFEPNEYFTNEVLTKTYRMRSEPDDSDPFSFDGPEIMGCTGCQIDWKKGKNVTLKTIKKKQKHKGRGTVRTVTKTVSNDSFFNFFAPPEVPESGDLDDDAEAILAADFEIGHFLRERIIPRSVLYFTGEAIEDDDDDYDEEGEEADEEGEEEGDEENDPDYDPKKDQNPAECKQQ

Turning to “60 kDa heat shock protein, mitochondrial, P10809”, the “listed as a hit” value in assay [1] and in assay [2] was “yes” each time.
